SKKanGAS inh: inhibitors of SKKanGAS S. pyogenes growth in kanamycin (SK-promoter or general growth effect). actives 1.3% (n = 300,000). BacTiter-Glo, 6 h. inhibition, % at 7.5 µM. AID 1662;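 active = mean replicate score, as percent of positive control median, at least 50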;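 also: strain carries kanamycin resistance gene driven by streptokinase promoter and grows in 40 µg/ml kanamycin; loss of luminescence reflects streptokinase promoter inhibition or plain growth inhibition; 0% = median of DMSO wells and 100% = positive control at its reference dose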
NALP3 yeast inh: blocks the NALP3 inflammasome reconstituted in yeast | AID 2825 | actives 0.39% (n = 330,000) | inhibition, % at 10 µM | Yeast reconstituted NLRP3/ASC/caspase-1, beta-gal luminescence, 24 h;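 active = inhibition of 50% or more; inactive = inhibition below 50%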;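 also: plate controls were induced DMSO wells for no effect and uninduced yeast grown without galactose for full effect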
PfHsp90 yeast 2: reduces growth (ATP signal) of yeast expressing P. falciparum Hsp90. S. cerevisiae expressing PfHsp90, BacTiter-Glo ATP, 48 h; yeast lacking PDR1 and PDR3 efflux regulators. actives 0.32% (n = 310,000). AID 504621. inhibition, % at 9.4 µM;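 active = every replicate shows inhibition above about 80%, whatever the replicate mean, limit read from the data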;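 also: 0% = DMSO neutral controls and 100% = 20 µM radicicol positive controls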
TIM10 inh: inhibits growth of TIM10 yeast strain; inhibition, % at 10 µM; actives 1.4% (n = 330,000); S. cerevisiae TIM10 strain growth, BacTiter-Glo luminescence, 24 h; AID 463195;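 active = inhibition of 40% or more at the single tested concentration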;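 also: wild-type TIM10 isogenic control strain grown at permissive 25 °C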
tim23-1 inh: inhibits growth of tim23-1 mutant yeast; S. cerevisiae tim23-1 growth, BacTiter-Glo luminescence, 24 h; inhibition, % at 20 µM; actives 1.3% (n = 330,000); AID 463212;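 active = growth inhibition of the mutant yeast at or above 50%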;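 also: temperature-sensitive mutant grown at 25 °C; plate controls were DMSO-treated mutant yeast for no effect and medium wells lacking yeast for full effect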
tim10-1 inh: growth inhibitors of tim10-1 mutant yeast | inhibition, % at 20 µM | actives 2.2% (n = 330,000) | S. cerevisiae tim10-1 ts strain growth, BacTiter-Glo, 24 h;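 active = inhibition of at least 40%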;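 also: mutant grown at 25 °C; 0% = DMSO wells with yeast and 100% = wells holding no yeast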
tim10-1 confirm: tim10-1 yeast growth inhibition, confirmed | shares compounds with tim10-1 inh | S. cerevisiae tim10-1 ts strain growth, BacTiter-Glo, 24 h | inhibition, % at 20 µM | actives 56% (n = 7,400) | AID 463213;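 active = inhibition of yeast growth at or above a set limit in either of two repeat tests at 20 µM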;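 also: tim10-1 mutant grown at permissive 25 °C to find synthetic lethal compounds; 0% = DMSO yeast wells and 100% = medium wells without yeast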
TIM10 conf: TIM10 yeast growth inhibition, confirmed. AID 463215. S. cerevisiae tim10 strain growth, BacTiter-Glo luminescence, 24 h. shares compounds with TIM10 inh. inhibition, % at 10 µM. actives 63% (n = 4,600);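 active = inhibition of yeast growth at or above a set limit in either of two replicates at 10 µM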;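 also: this counterscreen used the strain with wild-type TIM10; 0% = yeast with DMSO and 100% = medium wells lacking yeast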
tim23-1 conf: tim23-1 yeast growth inhibition, confirmed. actives 83% (n = 4,400). AID 463218. shares compounds with tim23-1 inh. S. cerevisiae tim23-1 growth, BacTiter-Glo luminescence, 24 h. inhibition, % at 20 µM;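 active = inhibition above about 39% in either of two replicate wells at 20 µM, limit read from the data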;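 also: temperature-sensitive tim23-1 mutant grown at 25 °C; 0% = DMSO wells with yeast and 100% = medium wells without yeast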
* hit, by the source's call; ? = inconclusive; . = not tested or not shown. Rows were chosen to be rich in hits. Some 4.5% of all compounds tested hit in one or more screens of this group.

SMILES	SKKanGAS inh	NALP3 yeast inh	PfHsp90 yeast 2	TIM10 inh	tim23-1 inh	tim10-1 inh	tim10-1 confirm	TIM10 conf	tim23-1 conf
O=Nc1c(-c2ccccc2)cc2ccccn12	24	32	-41	49*	66*	50*	43*	29*	63*
O=C(COC(=O)c1ccc([N+](=O)[O-])o1)NCc1ccc(F)cc1	.	14	-29	-211	-47	-181	.	.	.
O=C(COc1ccccc1Br)c1ccc(O)cc1O	2	22	-16	32	66*	50*	40*	.	58*
C(=C\c1nc(N2CCCCCC2)c2ccccc2n1)/c1ccccc1	42	27	-23	44*	50*	46*	31*	19	38
Cc1ccc(Nc2cc(C)nn2-c2nc(C)cc(C)n2)cc1	101*	35	-25	44*	53*	47*	25	-25	47*
COc1ccc2c(c1)sc1nc(-c3ccccc3)cn12	19	36	24	-1	60*	40*	19	.	67*
COc1cc(/C=C2\SC(c3ccc(C)cc3)=NC2=O)cc(OC)c1O	18	6	-17	44*	53*	54*	38*	40*	49*
N/C(=N\OC(=O)c1ccccc1F)c1cccc([N+](=O)[O-])c1	-2	29	10	19	16	28	.	.	.
CC1CCCN(C(=O)C(=O)c2cn(CC(=O)N3CCCCCC3)c3ccccc23)C1 (configuration not stated)	12	6	-13	2	10	4	.	.	.
CN(C)N1C(=O)C2C3C=CC(O3)C2C1=O (configuration not stated)	.	.	14	.	.	.	.	.	.
Cc1ccc(-c2nnc(N3CCN(C(=O)c4ccco4)CC3)c3ccccc23)cc1	23	25	13	53*	70*	61*	50*	-12	63*
O=C(NC(=S)Nc1ccc(N2CCCCC2)cc1)c1cccs1	5	31	-11	55*	51*	44*	14	27	50*
S=C(NCc1ccco1)N1CCN(Cc2ccc(Cl)cc2Cl)CC1	2	23	-9	48*	70*	51*	54*	43*	62*
C=CCn1c(SC(C)C(=O)c2c(N)n(C)c(=O)n(C)c2=O)nnc1-c1ccoc1C (configuration not stated)	.	21	7	-5	-13	-3	.	.	.
CN1Cc2c(N3CCOCC3)nc3sc(C(=O)c4ccc(Br)cc4)c(N)c3c2CC1(C)C	16	45	.	21	58*	58*	-16	.	53*
CCOC(=O)c1c(NC(=O)C2C3CCC(O3)C2C(=O)O)sc(C)c1-c1ccc(C)cc1 (configuration not stated)	7	0	14	10	12	17	.	.	.
Cc1ccc(Nc2nc3ccc(Cl)cc3n3cnnc23)cc1F	2	18	16	13	51*	63*	20	.	20
CCCCn1c(N)c(N(CC)C(=O)c2cc(CC)c(C)s2)c(=O)[nH]c1=O	-1	29	.	-3	-10	-9	.	.	.
COc1cc(/C=C/C(=O)N2CCC=CC2=O)cc(OC)c1OC	.	6	15	57*	59*	58*	40*	45*	54*
O=c1[nH][nH]c(-c2ccccc2O)c1C(C[N+](=O)[O-])c1cccc(Cl)c1 (configuration not stated)	46	22	-15	48*	56*	44*	44*	-8	55*
CC1(C)SC2c3ccccc3C(=O)N2[C@@H]1C(=O)NC1CC1 (some centres not stated)	-3	1	21	-5	8	5	.	.	.
O=C(COC(=O)c1ccc(S(=O)(=O)N2CCCC2)cc1)NCc1ccco1	-4	14	-16	8	10	-1	.	.	.
CCc1ccccc1N1CC(C(=O)Nc2nccs2)CC1=O (configuration not stated)	-6	19	25	-1	0	2	.	.	.
COCCOC(=O)/C(=C/c1ccc(OC(=O)c2ccccc2)cc1)C(C)=O	2	25	108*	80*	90*	73*	65*	3	88*
O=C1CC(/C=C/c2ccccc2)=Nc2ccccc2N1	-2	36	-25	20	13	17	.	.	.
SMILES	SKKanGAS inh	NALP3 yeast inh	PfHsp90 yeast 2	TIM10 inh	tim23-1 inh	tim10-1 inh	tim10-1 confirm	TIM10 conf	tim23-1 conf
O=C(NC(=S)Nc1ccccc1N1CCOCC1)c1ccccc1F	21	10	-69	39	57*	52*	44*	.	55*
O=C(Cc1cccs1)N/N=C/C=C\c1ccco1	7	11	10	6	20	3	.	.	.
Cc1ccc(C(C)(c2ccc(N)cc2)c2ccc(N)cc2)cc1	-5	18	8	-10	21	30	.	.	.
Cc1ccccc1OCC(=O)NC(=S)Nc1cccc2cc(O)ccc12	9	29	-12	25	63*	57*	55*	.	49*
O=C(N/N=C/c1cc(Cl)cc([N+](=O)[O-])c1O)c1cc(-c2ccccn2)nc2ccccc12	?	16	-13	19	51*	45*	9	.	23
CCOc1ccccc1N1CC(C(=O)Nc2ccc(S(=O)(=O)N3CCCCC3)cc2)CC1=O (configuration not stated)	11	18	15	-1	11	6	.	.	.
COc1ccc2c(c1)NC(c1cc(Cl)cc(Cl)c1O)c1cccn1-2 (configuration not stated)	.	14	-19	16	1	1	.	.	.
S=c1[nH]nc(-c2ccccc2)n1/N=C/C=C/c1ccco1	-2	7	-4	15	36	37	.	.	.
COc1ccc(C2C3C=CCC(c4cccc(-c5ccc(C)cc5)c4)C3C(=O)N2Cc2ccccc2)cc1Cl (configuration not stated)	2	9	-5	56*	53*	46*	40*	22	54*
Cc1cccc(C(=O)O/N=C(\N)Cc2ccc([N+](=O)[O-])cc2)c1	3	22	2	87*	81*	40*	58*	91*	91*
COC(=O)C(C(=O)OC)C(C[N+](=O)[O-])c1ccc(OC)c(OC)c1 (configuration not stated)	-6	12	.	1	10	-1	.	.	.
C=CCn1c(SCC(=O)NC2(C#N)CCCCC2)nnc1-c1ccncc1	14	14	-13	4	-6	12	.	.	.
